Laboratory results taken from the supplement of paper PMC10849652.
Of roughly 7,900 targets only a part is listed; those with a hit were picked by preference. About 0.6% of all pairs of compound and target were hits. Unmarked numbers belong to inactive results.

Tests used:
Assay in all cases: log2 fold change, soluble protein after heating vs DMSO (PISA); higher = thermal stabilisation; K562 cells, 10 uM, 30 min; active = over 0.2 and 3.5 SD of the protein, either way, in both replicates (recomputed)
[1] = compound: C#Cc1cccc(Nc2ncnc3cc(OCCOC)c(OCCOC)cc23)c1 [erlotinib]
Procedure, shortened: (§1)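 K562 cells at 2×10^6 cells/mL were exposed to 10 μM compound for 30 min, then aliquots were heated for 3 min across 48°C-58°C, pooled, and extracted in PBS containing 0.5% NP-40 at 4°C. The supernatant after 21,000xg for 90 min was taken as soluble protein and measured by TMTpro 16plex LC-MS/MS with channel sums equalised. Thermal stability is reported relative to control samples, with values from duplicates. Fold changes are given on a log2 scale.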

[2] = compound: C/C(=N\NC(=O)C1=CC(=CC=C1)S(=O)(=O)N2CCOCC2)/C3=C(C=CC(=C3)Cl)O
Procedure, shortened: as §1

[3] = compound: C1=CC(=C(C=C1Cl)C2=NC3=NC=CN=C3C(=N2)NC4=CC=NC=C4)F
Procedure, shortened: as §1

[4] = compound: C1=CC(=CC=C1C2=NC3=C(N2)C=C(C=C3)C(=O)N)OC4=CC=C(C=C4)Cl
Procedure, shortened: as §1

[5] = compound: C1=CC2=C(C=CC(=C2)/C=C\3/C(=O)NC(=NCC4=CC=CS4)S3)N=C1
Procedure, shortened: as §1

[6] = compound: C1=CC2=NC=CN=C2C=C1/C=C/3\C(=O)NC(=O)S3
Procedure, shortened: as §1

[7] = compound: C1=CC=C(C=C1)C2=NC(=C(N2)C3=CC=NC=C3)C4=CC(=C(C=C4)Cl)O
Procedure, shortened: as §1

[8] = compound: C1=CC=C2C(=C1)C3=NNC4=CC=CC(=C43)C2=O
Procedure, shortened: as §1

[9] = compound: C1CCN(C1)C(=O)NC2=CC=CC(=C2)NC3=NC=C(C(=N3)NCCC4=CN=CN4)Br
Procedure, shortened: as §1

[10] = compound: C1CN(CCC1(CC2=CC=C(C=C2)Cl)N)C3=NC=NC4=C3C=CN4
Procedure, shortened: as §1

Chain of UniProt Q8N2K1 (Q8N2K1 whole entry, looked up): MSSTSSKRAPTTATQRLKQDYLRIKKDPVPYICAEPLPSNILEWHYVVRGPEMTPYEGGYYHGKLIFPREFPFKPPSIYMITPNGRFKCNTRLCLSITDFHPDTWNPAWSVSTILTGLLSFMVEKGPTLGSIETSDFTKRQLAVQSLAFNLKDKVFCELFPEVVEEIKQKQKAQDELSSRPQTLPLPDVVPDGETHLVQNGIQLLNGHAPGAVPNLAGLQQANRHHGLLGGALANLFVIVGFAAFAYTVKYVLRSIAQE
Chain of UniProt Q9Y2L5 (Q9Y2L5 whole entry, looked up): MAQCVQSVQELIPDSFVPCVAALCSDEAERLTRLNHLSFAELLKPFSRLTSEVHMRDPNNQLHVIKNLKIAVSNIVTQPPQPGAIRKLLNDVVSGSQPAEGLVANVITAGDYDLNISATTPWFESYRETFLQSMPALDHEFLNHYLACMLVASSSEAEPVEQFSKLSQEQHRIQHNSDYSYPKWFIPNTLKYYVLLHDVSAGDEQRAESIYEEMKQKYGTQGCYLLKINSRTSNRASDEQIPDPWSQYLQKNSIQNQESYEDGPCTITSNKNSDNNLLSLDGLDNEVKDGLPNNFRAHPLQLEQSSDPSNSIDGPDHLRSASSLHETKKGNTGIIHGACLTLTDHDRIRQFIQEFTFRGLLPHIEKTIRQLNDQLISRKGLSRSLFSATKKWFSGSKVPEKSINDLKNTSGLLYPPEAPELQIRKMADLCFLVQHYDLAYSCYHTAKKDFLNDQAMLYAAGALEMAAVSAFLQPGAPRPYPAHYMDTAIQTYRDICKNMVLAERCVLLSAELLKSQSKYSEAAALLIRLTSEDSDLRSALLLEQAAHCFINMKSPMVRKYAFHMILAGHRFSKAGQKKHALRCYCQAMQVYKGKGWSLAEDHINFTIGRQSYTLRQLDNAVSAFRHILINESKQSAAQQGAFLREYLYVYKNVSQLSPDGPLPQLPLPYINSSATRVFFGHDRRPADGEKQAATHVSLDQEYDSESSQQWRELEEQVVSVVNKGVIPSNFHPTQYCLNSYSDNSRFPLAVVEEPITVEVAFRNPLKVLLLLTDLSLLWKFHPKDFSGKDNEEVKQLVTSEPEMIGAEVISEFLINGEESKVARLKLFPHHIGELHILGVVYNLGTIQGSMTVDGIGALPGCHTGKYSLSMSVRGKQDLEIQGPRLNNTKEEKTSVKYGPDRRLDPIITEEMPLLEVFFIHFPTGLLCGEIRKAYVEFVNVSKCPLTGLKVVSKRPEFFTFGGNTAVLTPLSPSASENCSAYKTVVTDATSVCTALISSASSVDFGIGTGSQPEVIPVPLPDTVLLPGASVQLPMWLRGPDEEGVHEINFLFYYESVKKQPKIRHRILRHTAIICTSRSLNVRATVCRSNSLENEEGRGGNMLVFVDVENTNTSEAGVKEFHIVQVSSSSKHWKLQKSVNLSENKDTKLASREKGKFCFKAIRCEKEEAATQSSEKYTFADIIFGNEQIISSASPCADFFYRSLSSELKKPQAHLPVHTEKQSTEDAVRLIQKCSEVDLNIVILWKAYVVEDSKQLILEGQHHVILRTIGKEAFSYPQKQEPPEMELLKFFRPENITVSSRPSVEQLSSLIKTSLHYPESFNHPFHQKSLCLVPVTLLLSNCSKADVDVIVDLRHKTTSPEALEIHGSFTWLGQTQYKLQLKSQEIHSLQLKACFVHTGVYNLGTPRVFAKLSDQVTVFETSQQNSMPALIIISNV
Chain of UniProt P26368 (P26368 whole entry, looked up): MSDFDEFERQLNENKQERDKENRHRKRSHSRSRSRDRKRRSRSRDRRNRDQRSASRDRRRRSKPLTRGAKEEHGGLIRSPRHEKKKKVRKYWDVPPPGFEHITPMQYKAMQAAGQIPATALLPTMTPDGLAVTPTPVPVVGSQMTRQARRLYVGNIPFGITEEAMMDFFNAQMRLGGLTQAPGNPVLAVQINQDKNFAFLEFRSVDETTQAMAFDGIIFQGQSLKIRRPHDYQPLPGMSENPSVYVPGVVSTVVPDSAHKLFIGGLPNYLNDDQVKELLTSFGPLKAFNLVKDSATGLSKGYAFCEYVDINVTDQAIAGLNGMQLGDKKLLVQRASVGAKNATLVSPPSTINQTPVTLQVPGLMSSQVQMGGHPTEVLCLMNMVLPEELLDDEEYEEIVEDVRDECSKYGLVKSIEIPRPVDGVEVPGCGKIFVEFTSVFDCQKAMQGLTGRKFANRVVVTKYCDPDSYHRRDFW
Chain of UniProt Q6NUQ4 (Q6NUQ4 whole entry, looked up): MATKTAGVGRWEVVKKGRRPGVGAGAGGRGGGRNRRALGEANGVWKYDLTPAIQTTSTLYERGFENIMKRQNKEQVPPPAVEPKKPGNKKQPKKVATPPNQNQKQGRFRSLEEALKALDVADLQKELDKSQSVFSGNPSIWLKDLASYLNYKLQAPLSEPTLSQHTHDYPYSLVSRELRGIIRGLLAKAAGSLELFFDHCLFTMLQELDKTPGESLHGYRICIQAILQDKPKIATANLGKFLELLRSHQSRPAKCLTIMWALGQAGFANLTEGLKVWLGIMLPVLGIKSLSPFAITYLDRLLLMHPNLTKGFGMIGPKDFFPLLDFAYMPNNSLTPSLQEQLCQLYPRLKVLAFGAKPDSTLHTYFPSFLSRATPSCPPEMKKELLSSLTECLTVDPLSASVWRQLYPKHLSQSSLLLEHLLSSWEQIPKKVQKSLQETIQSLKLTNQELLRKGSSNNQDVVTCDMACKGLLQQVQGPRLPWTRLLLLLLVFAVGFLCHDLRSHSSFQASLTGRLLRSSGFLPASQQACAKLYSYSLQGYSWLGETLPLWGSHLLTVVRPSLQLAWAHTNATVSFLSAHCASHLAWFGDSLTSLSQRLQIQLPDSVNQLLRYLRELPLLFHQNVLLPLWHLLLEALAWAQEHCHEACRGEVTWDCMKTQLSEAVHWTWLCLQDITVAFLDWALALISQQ
Chain of UniProt Q15642 (Q15642 whole entry, looked up): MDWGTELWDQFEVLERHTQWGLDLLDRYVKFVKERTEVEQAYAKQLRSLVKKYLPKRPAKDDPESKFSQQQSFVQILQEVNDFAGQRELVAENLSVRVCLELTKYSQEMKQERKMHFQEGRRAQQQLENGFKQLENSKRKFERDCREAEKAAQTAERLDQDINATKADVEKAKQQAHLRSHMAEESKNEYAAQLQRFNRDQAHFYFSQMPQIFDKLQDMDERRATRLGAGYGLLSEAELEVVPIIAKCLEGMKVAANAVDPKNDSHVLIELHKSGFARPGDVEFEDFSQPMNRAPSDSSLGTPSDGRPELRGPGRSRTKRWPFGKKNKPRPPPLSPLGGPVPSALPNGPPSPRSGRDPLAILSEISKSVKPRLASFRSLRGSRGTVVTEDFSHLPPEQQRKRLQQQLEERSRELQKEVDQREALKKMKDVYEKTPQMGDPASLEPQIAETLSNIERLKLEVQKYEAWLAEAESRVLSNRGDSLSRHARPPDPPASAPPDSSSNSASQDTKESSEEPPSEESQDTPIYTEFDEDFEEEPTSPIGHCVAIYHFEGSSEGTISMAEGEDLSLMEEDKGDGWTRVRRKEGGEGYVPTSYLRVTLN
Chain of UniProt Q96K49 (Q96K49 whole entry, looked up): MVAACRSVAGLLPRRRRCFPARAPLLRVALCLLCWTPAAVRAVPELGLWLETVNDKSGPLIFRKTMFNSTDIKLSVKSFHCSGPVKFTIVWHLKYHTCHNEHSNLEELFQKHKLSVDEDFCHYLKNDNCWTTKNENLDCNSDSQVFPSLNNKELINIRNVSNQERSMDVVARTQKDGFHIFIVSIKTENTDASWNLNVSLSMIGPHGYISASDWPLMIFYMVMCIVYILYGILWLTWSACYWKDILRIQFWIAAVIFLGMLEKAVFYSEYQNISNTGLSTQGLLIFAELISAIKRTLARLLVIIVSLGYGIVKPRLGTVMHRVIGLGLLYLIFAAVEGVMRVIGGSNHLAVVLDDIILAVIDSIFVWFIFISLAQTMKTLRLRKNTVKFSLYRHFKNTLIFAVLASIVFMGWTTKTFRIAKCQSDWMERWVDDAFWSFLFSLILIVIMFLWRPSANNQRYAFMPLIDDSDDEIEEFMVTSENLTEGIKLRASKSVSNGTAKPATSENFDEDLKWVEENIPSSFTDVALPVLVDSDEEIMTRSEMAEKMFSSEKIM
Chain of UniProt P22314 (P22314 whole entry, looked up): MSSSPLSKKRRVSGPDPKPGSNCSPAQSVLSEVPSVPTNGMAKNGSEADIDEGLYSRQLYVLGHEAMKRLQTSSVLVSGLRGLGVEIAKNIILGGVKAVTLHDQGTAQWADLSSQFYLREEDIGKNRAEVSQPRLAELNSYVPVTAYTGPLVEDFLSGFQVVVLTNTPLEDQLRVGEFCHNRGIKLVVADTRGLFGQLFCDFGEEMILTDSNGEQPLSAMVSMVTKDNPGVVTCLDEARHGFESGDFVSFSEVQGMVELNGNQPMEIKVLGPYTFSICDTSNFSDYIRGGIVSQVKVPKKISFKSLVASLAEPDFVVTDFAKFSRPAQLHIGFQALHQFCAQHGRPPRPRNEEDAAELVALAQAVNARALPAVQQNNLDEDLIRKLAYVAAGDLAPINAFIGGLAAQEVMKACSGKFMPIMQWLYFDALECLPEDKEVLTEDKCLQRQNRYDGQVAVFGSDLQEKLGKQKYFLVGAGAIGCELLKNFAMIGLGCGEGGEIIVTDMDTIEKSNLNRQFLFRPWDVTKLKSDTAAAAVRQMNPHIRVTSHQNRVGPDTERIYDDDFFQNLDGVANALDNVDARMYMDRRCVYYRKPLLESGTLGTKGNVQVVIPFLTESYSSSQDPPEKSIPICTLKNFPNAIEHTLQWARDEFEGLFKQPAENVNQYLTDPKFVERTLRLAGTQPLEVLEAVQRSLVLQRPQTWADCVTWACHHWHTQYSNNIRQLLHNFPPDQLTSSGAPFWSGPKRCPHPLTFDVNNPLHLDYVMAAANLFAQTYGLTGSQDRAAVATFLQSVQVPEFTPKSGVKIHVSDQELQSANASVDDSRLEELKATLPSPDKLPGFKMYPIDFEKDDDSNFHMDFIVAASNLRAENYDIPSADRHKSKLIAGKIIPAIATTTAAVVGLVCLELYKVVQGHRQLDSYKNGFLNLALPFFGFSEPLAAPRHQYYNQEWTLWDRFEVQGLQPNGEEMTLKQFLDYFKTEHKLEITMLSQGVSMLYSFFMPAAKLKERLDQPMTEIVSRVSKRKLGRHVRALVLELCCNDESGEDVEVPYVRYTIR

Row | Target | log2 fold change [1] | log2 fold change [2] | log2 fold change [3] | log2 fold change [4] | log2 fold change [5] | log2 fold change [6] | log2 fold change [7] | log2 fold change [8] | log2 fold change [9] | log2 fold change [10]
1 | VWA3B isoform 6 (UniProt Q502W6) | 0.107 | -0.036 | 0.213 | -0.057 | 0.048 | 0.111 | -0.214 | -0.049 | 0.03 | -0.03
2 | UFM1 isoform 2 (UniProt P61960) | -0.132 | 0.108 | 0.06 | 0.14 | 0.07 | 0.032 | – | -0.003 | 0.08 | 0.004
3 | TMEM106B (UniProt Q9NUM4) | 0.007 | 0.028 | -0.047 | 0.031 | 0.051 | -0.002 | – | 0.003 | -0.064 | 0.15
4 | U2AF2 (UniProt P26368) | 0.012 | 0.045 | -0.013 | 0.029 | -0.045 | -0.004 | 0.012 | -0.048 | -0.026 | -0.074
5 | TMEM161B (UniProt Q8NDZ6) | 0.037 | -0.074 | 0.013 | -0.021 | -0.054 | 0.018 | 0.159 | -0.026 | -0.053 | -0.03
6 | VPS18 (UniProt Q9P253) | 0.026 | 0.065 | 0.019 | 0.023 | 0.04 | 0.04 | -0.086 | -0.012 | -0.006 | -0.024
7 | TRAPPC2L (UniProt Q9UL33) | 0.193 | 0.062 | -0.037 | -0.273 | -0.047 | 0.001 | -0.096 | -0.008 | -0.083 | -0.031
8 | VPS50 (UniProt Q96JG6) | 0.008 | 0.094 | -0.003 | -0.017 | 0.088 | 0.025 | 0.023 | -0.019 | -0.022 | -0.021
9 | TMEM104 (UniProt Q8NE00) | 0.08 | -0.026 | 0.037 | 0.026 | 0.039 | – | 0.013 | -0.015 | – | –
10 | UBE4B isoform 4 (UniProt O95155) | -0.01 | 0.026 | 0.041 | -0.016 | 0 | 0.055 | 0.026 | -0.013 | -0.008 | -0.025
11 | TMEM214 (UniProt Q6NUQ4) | -0.068 | 0.016 | -0.019 | 0.001 | 0.015 | 0.017 | -0.044 | -0.025 | 0.009 | -0.088
12 | UHRF1BP1L (UniProt A0JNW5) | -0.024 | 0.017 | 0.016 | 0.027 | 0.042 | 0.01 | -0.009 | 0.025 | -0.007 | 0.061
13 | TOMM20 (UniProt Q15388) | 0.073 | -0.01 | -0.013 | 0.004 | 0.012 | 0.018 | 0.049 | -0.006 | 0.007 | 0.027
14 | TMEM219 (UniProt Q86XT9) | -0.029 | 0.035 | 0.059 | 0.073 | 0.001 | 0.015 | – | 0.006 | 0.042 | 0.016
15 | VPS39 (UniProt Q96JC1) | -0.006 | 0.08 | -0.005 | 0.022 | 0 | 0.023 | -0.014 | -0.046 | 0.01 | 0.054
16 | TP53BP1 isoform 2 (UniProt Q12888) | -0.011 | 0.019 | -0.017 | -0.001 | 0.012 | 0.043 | -0.024 | -0.078 | -0.057 | -0.077
17 | TRAPPC13 isoform 5 (UniProt A5PLN9) | 0.133 | 0.047 | -0.028 | -0.047 | 0.084 | 0.021 | 0 | -0.038 | -0.005 | 0.009
18 | TRAPPC8 (UniProt Q9Y2L5) | 0.024 | 0.118 | -0.012 | 0.027 | 0.094 | -0.007 | -0.068 | -0.018 | -0.011 | -0.036
19 | WDR46 (UniProt O15213) | -0.209 | -0.231 | -0.816 (active) | 0.008 | -0.154 | 0.065 | -0.055 | 0.052 | 0.057 | -0.087
20 | TMEM164 (UniProt Q5U3C3) | -0.103 | 0.178 | 0.041 | 0.002 | 0.129 | 0.078 | – | 0.017 | -0.042 | 0.021
21 | UBA1 (UniProt P22314) | 0.1 | 0.166 | 0.074 | -0.024 | 0.114 | -0.004 | 0.065 | 0.023 | -0.034 | -0.175
22 | UBAP2L isoform 1 (UniProt Q14157) | -0.126 | 0.013 | -0.003 | 0.083 | -0.06 | -0.023 | 0.04 | -0.024 | -0.082 | 0.017
23 | TRIP10 (UniProt Q15642) | 0.052 | 0.015 | 0.203 | 0.022 | 0.013 | -0.025 | 0.044 | 0.011 | 0.013 | -0.026
24 | TMEM87B (UniProt Q96K49) | 0.035 | 0.059 | -0.069 | 0.013 | 0.003 | 0.055 | 0.009 | -0.143 | -0.06 | 0.047
25 | UBE2J2 isoform 3 (UniProt Q8N2K1) | -0.096 | 0.154 | 0.026 | 0.07 | -0.057 | 0.126 | – | -0.039 | -0.145 | -0.015
26 | USP24 (UniProt Q9UPU5) | 0.126 | -0.147 | 0.101 | -0.113 | 0.092 | 0.148 | 0.141 | 0.094 | 0.181 | 0.297
27 | VTI1A (UniProt Q96AJ9) | -0.07 | 0.026 | -0.037 | -0.014 | 0.015 | 0.087 | -0.055 | -0.002 | 0.019 | 0.005
28 | UFD1 isoform 1 (UniProt Q92890) | 0.001 | 0.019 | 0.051 | -0.008 | 0.012 | 0.015 | -0.01 | -0.021 | -0.036 | 0.024
29 | TNPO1 (UniProt Q92973) | -0.032 | 0.08 | 0.038 | 0.011 | -0.006 | 0.016 | 0.008 | -0.027 | -0.001 | 0
30 | XIAP (UniProt P98170) | 0.166 | 0.062 | 0.1 | -0.002 | 0.075 | -0.018 | – | -0.002 | -0.024 | 0.065
